The values that follow come from PubChem BioAssay (EPA / NIEHS).

Assay [1] deals with human Vascular Endothelial Growth Factor Receptor 1 (VEGFR1), FLT1 (gene 2321) (UniProt P17948). Description: NVS_ENZ_hVEGFR1: NovaScreen (NVS) Enzymatic Assay for human Vascular Endothelial Growth Factor Receptor 1 (VEGFR1) (AID 2283226). As to the method: (§1) NVS_ENZ_hVEGFR1 is a biochemical, single-readout assay that uses extracted gene-proteins in a cell-free assay. Measurements were taken 1 hour after chemical dosing in a 384-well plate.NVS_ENZ_hVEGFR1 is one of one assay component(s) measured or calculated from the NVS_ENZ_hVEGFR1 assay. It is designed to make measurements of enzyme activity, a form of enzyme reporter, as detected with fluorescence intensity signals by Fluorescence and electrophoretic mobility shift technology.Data from the assay component NVS_ENZ_hVEGFR1 was analyzed into 1 assay endpoint. This assay endpoint, NVS_ENZ_hVEGFR1, was analyzed in the positive analysis fitting direction relative to DMSO as the negative control and baseline of activity. Using a type of enzyme reporter, loss-of-signal activity can be used to understand changes in the enzymatic activity as they relate to the gene FLT1. Furthermore, this assay endpoint can be referred to as a primary readout, because this assay has produced multiple assay endpoints where this one serves a enzymatic activity function. To generalize the intended target to other relatable targets, this assay endpoint is annotated to the kinase intended target family, where the subfamily is receptor tyrosine kinase.
Binding assays used specific radioligands (tritiated, iodinated) with non-radioactive competitive displacement ligands in agonist or antagonist protocols (as indicated) and various reference compounds and inhibitors to titrate specific binding to receptors and transporters. Most enzyme assays (CYPs, kinases, phosphatases, proteases, HDACs) used recombinant protein and specific substrates (fluorescence mostly, some colorimetric and radioactive) and inhibitors, followed by a biochemical separation of substrate and product. All assays for the biochemical HTS were initially run in duplicate at a single concentration (10 uM for CYP450 assays and 25 uM for all others). […] Each assay was run with positive and negative controls, and concurrent controls on every plate. […]

Assay [2] addresses human Sirtuin 2 (SIRT2), SIRT2 (gene 22933) (UniProt Q8IXJ6). Put plainly: NVS_ENZ_hSIRT2: NovaScreen (NVS) Enzymatic Assay for human Sirtuin 2 (SIRT2) (AID 2283217). The method in brief:
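Cell-free recombinant human SIRT2, fluorescent substrate with product separated by electrophoretic mobility shift, 1 hr. Screened in duplicate at 25 uM; hits rerun singly in concentration-response up to 50 uM, relative to DMSO.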

Assay [3] has as its target human Tyrosine Protein Kinase Receptor Tie-2 (Tie2), TEK (gene 7010) (UniProt Q02763). Description: NVS_ENZ_hTie2: NovaScreen (NVS) Enzymatic Assay for human Tyrosine Protein Kinase Receptor Tie-2 (Tie2) (AID 2283225). As to the method:
as §1, with “NVS_ENZ_hTie2” for “NVS_ENZ_hVEGFR1”, “plate.NVS_ENZ_hTie2” for “plate.NVS_ENZ_hVEGFR1”, “NVS_ENZ_hTie2,” for “NVS_ENZ_hVEGFR1,”, “TEK.” for “FLT1.”
(§2) Binding assays used specific radioligands (tritiated, iodinated) with non-radioactive competitive displacement ligands in agonist or antagonist protocols (as indicated) and various reference compounds and inhibitors to titrate specific binding to receptors and transporters. Most enzyme assays (CYPs, kinases, phosphatases, proteases, HDACs) used recombinant protein and specific substrates (fluorescence mostly, some colorimetric and radioactive) and inhibitors, followed by a biochemical separation of substrate and product. All assays for the biochemical HTS were initially run in duplicate at a single concentration (10 uM for CYP450 assays and 25 uM for all others). Assay-chemical combinations meeting a pre-defined threshold (e.g., 30% inhibition and other criteria defined below) were then run in singleton concentration-response format with maximum concentration of 20 uM for CYPs and 50 uM for all others. Each assay was run with positive and negative controls, and concurrent controls on every plate. The follow-up (secondary) screen tested active chemical-pairs in concentration series, as well as a few additional assays not tested in the primary screen, some selected negative inactives, and several cases re-run in the concentration series for confirmatory purposes.

In assay [4] the target is human Vascular Endothelial Growth Factor Receptor 3 (VEGFR3), FLT4 (gene 2324) (UniProt P35916). Description: NVS_ENZ_hVEGFR3: NovaScreen (NVS) Enzymatic Assay for human Vascular Endothelial Growth Factor Receptor 3 (VEGFR3) (AID 2283229). The method in brief:
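Cell-free recombinant VEGFR3 kinase reaction with fluorescent substrate, read 1 h after dosing by electrophoretic mobility shift separation of substrate and product. Single-concentration duplicate screen at 25 uM, then concentration-response up to 50 uM; loss of activity versus DMSO.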

In assay [5] the target is human Raf-1 Proto-Oncogene, serine/threonine Kinase (RAF1), RAF1 (gene 5894) (UniProt P04049). Put plainly: NVS_ENZ_hRAF1: NovaScreen (NVS) Enzymatic Assay for human Raf-1 Proto-Oncogene, serine/threonine Kinase (RAF1) (AID 2283216). Summed up: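 Cell-free recombinant kinase with specific fluorescent substrate, product separated by electrophoretic mobility shift; read 1 h after dosing. Primary screen at 25 uM in duplicate; hits then run in concentration-response up to 50 uM, fitted as loss of signal versus DMSO.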

The target in assay [6] is human Sirtuin 1 (SIRT1), SIRT1 (gene 23411) (UniProt Q96EB6). Description: NVS_ENZ_hSIRT1: NovaScreen (NVS) Enzymatic Assay for human Sirtuin 1 (SIRT1) (AID 2283219). As to the method: as §1, with “NVS_ENZ_hSIRT1” for “NVS_ENZ_hVEGFR1”, “plate.NVS_ENZ_hSIRT1” for “plate.NVS_ENZ_hVEGFR1”, “NVS_ENZ_hSIRT1,” for “NVS_ENZ_hVEGFR1,”, “SIRT1.” for “FLT1.”, “hydrolase” for “kinase”, “protein deacetylase.” for “receptor tyrosine kinase.”
as §2

Assay [7] has as its target human Sirtuin 3 (SIRT3), SIRT3 (gene 23410) (UniProt Q9NTG7). Description: NVS_ENZ_hSIRT3: NovaScreen (NVS) Enzymatic Assay for human Sirtuin 3 (SIRT3) (AID 2283222). Summed up:
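Cell-free enzyme assay with recombinant protein and fluorescent substrate, product separated by electrophoretic mobility shift; read 1 hour after dosing. Screened in duplicate at 25 uM, then singleton concentration-response up to 50 uM; loss of signal versus DMSO.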

For assay [8], the target named is human Tropomyosin Receptor Kinase A (TRKA), NTRK1 (gene 4914) (UniProt P04629). Description: NVS_ENZ_hTrkA: NovaScreen (NVS) Enzymatic Assay for human Tropomyosin Receptor Kinase A (TRKA) (AID 2283224). Summed up:
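Recombinant human TrkA activity read after 1 h by fluorescence with electrophoretic mobility shift separating substrate and product. Primary screen in duplicate at 25 uM; actives were rerun in concentration-response up to 50 uM. Loss of signal versus DMSO.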

Assay [9] deals with human SRC Proto-Oncogene, Non-receptor Tyrosine Kinase (SRC), SRC (gene 6714) (UniProt P12931). Put plainly: NVS_ENZ_hSRC: NovaScreen (NVS) Enzymatic Assay for human SRC Proto-Oncogene, Non-receptor Tyrosine Kinase (SRC) (AID 2283223). As to the method:
as §1, with “NVS_ENZ_hSRC” for “NVS_ENZ_hVEGFR1”, “plate.NVS_ENZ_hSRC” for “plate.NVS_ENZ_hVEGFR1”, “NVS_ENZ_hSRC,” for “NVS_ENZ_hVEGFR1,”, “SRC.” for “FLT1.”, “non-receptor” for “receptor”, “kinase. […]” for “kinase.”

The target in assay [10] is rabbit Imidazoline 2 Central (I2C), CKB (gene 100009085) (UniProt P00567). Put plainly: NVS_ENZ_rabI2C: NovaScreen (NVS) Enzymatic Assay for rabbit Imidazoline 2 Central (I2C) (AID 2283228). Summed up: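 Rabbit brain membranes, cell-free; readout by filter-based scintillation counting 1.5 hours after dosing, loss of signal vs DMSO. Initial duplicate test at 25 uM, then concentration-response with 50 uM top concentration.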

The structures appear in SMILES notation. Records with an inconclusive call do not appear. The source made the active and inactive calls. The calls were made as follows: active = hit-call score of the fitted dose curve at least 0.9, where 1 is the maximum; inconclusive = response in the unintended direction; inactive = score below 0.9.

As usually defined, the AC50 is the concentration at which the activity in the assay is half-maximal.

Chain of human Vascular Endothelial Growth Factor Receptor 3 (VEGFR3), FLT4 (gene 2324) (P35916 whole entry, looked up): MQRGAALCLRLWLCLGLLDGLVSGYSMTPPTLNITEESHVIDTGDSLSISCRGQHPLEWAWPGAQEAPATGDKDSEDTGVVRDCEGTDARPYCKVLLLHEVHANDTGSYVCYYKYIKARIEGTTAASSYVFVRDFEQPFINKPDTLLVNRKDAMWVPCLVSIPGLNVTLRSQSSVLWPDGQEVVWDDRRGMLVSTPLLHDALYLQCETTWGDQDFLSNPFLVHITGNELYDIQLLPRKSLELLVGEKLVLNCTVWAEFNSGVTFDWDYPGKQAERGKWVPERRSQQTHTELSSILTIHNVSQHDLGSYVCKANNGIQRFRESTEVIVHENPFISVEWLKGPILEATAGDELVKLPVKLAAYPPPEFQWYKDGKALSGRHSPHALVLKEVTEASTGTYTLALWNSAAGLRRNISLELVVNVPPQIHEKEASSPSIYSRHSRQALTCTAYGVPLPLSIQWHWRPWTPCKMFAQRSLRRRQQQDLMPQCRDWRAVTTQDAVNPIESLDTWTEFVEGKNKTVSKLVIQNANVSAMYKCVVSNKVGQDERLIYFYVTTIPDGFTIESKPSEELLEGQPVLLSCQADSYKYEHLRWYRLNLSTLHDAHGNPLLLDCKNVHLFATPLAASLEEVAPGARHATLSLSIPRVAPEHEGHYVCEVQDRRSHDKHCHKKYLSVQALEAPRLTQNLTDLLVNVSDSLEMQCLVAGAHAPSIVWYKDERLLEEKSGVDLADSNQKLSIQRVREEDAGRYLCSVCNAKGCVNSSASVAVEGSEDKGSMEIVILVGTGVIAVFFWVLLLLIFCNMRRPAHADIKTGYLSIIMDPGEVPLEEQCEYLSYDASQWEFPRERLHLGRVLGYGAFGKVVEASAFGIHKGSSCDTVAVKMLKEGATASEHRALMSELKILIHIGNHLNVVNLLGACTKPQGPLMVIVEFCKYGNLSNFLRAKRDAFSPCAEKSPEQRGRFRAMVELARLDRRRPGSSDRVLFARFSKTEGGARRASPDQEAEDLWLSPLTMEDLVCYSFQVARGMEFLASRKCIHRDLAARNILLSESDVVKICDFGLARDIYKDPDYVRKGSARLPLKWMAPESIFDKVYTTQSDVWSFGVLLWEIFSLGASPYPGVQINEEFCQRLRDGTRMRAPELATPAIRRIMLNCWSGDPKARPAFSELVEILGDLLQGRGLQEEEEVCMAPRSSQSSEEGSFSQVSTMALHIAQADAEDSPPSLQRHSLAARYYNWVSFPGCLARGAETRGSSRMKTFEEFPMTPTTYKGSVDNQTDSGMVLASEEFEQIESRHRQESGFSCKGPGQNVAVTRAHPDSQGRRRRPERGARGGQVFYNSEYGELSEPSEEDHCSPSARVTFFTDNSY
Chain of human Raf-1 Proto-Oncogene, serine/threonine Kinase (RAF1), RAF1 (gene 5894) (P04049 whole entry, looked up): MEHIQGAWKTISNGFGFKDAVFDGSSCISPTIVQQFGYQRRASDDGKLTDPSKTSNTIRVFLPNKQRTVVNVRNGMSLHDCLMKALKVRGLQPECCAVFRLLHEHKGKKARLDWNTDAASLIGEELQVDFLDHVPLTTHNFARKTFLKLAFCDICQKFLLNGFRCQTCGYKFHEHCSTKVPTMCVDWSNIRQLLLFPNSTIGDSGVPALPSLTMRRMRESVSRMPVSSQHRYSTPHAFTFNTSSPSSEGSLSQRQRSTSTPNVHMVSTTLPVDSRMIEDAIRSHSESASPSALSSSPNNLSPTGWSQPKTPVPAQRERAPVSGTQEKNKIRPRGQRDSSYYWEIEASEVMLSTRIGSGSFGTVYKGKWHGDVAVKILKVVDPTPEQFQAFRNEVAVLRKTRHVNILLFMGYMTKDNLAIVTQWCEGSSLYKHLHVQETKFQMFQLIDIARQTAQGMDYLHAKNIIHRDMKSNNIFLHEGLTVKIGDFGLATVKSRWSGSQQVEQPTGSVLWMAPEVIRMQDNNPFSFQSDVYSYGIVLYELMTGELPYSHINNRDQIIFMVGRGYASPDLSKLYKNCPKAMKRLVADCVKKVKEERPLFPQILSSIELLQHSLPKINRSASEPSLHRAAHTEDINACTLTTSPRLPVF
Chain of human Sirtuin 2 (SIRT2), SIRT2 (gene 22933) (Q8IXJ6 whole entry, looked up): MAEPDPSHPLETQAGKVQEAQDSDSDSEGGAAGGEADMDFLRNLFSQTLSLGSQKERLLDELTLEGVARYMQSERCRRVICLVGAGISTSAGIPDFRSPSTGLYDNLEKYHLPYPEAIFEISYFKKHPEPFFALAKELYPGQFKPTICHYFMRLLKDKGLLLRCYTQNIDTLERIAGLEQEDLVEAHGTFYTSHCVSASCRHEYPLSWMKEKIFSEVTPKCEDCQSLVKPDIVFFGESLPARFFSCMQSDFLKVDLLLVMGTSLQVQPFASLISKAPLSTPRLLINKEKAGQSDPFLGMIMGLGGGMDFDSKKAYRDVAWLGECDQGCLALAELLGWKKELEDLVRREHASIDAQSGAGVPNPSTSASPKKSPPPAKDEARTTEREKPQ
Chain of human Sirtuin 3 (SIRT3), SIRT3 (gene 23410) (Q9NTG7 whole entry, looked up): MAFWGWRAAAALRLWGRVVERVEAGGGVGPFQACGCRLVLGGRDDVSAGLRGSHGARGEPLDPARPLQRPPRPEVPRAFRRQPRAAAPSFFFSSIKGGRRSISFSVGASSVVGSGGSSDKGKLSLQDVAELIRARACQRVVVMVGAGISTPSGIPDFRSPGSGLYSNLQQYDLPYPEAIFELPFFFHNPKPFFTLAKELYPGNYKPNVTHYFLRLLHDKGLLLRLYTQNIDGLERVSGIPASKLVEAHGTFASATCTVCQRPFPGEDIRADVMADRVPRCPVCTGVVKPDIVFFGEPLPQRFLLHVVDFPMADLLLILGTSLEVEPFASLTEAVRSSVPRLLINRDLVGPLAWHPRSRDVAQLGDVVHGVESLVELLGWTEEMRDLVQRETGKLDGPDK
Chain of human Vascular Endothelial Growth Factor Receptor 1 (VEGFR1), FLT1 (gene 2321) (P17948 whole entry, looked up): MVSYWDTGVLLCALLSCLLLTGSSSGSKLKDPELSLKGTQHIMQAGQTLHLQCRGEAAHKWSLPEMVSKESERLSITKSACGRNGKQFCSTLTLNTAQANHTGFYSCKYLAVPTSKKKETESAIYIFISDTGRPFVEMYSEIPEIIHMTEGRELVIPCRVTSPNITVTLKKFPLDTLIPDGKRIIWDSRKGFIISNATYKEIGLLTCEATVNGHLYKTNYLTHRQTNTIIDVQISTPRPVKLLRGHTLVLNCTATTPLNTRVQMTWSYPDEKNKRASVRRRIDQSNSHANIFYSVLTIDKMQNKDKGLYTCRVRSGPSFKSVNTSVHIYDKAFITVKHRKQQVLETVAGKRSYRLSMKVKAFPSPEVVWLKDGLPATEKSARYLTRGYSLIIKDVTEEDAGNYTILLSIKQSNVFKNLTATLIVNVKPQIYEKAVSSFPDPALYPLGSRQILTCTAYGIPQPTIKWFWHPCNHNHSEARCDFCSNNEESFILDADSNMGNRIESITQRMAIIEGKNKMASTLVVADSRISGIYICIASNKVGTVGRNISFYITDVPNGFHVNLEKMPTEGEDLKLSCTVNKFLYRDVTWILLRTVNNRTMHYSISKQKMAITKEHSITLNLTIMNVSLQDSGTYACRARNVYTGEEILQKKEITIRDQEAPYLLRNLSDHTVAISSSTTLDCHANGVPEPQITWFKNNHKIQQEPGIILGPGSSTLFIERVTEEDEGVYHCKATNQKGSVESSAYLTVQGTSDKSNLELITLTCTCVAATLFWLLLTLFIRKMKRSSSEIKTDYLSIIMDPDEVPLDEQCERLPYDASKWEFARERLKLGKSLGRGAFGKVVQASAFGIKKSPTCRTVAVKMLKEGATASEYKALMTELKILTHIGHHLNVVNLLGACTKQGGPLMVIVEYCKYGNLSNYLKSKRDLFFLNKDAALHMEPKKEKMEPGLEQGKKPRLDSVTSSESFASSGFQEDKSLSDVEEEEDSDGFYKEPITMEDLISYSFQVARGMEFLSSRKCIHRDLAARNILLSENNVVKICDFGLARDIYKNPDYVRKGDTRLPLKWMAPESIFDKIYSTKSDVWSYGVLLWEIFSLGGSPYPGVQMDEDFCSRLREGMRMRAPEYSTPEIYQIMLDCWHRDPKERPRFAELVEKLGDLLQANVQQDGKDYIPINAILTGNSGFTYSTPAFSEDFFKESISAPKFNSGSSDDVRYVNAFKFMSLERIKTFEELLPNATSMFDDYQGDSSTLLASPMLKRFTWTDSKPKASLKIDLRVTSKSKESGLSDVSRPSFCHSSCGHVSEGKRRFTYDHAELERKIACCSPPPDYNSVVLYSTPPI
Chain of human Sirtuin 1 (SIRT1), SIRT1 (gene 23411) (Q96EB6 whole entry, looked up): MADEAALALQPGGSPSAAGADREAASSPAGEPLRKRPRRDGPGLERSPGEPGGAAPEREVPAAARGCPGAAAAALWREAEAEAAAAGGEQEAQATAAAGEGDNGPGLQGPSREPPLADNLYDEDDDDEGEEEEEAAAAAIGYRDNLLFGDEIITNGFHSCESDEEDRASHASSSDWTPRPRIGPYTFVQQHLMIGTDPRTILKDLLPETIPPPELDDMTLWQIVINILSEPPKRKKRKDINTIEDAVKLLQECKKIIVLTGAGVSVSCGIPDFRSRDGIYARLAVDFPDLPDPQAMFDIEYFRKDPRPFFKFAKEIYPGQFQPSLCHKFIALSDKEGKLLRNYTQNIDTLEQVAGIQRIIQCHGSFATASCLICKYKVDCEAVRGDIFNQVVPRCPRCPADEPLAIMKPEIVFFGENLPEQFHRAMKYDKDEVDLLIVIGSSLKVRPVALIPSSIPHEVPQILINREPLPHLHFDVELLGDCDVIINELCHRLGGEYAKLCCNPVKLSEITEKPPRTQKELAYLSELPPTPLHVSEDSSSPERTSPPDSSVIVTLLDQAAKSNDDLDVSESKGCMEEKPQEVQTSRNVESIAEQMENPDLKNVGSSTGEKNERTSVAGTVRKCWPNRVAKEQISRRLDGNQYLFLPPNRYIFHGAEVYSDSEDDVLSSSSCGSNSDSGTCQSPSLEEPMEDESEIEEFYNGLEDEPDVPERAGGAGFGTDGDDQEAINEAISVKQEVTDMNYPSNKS

Regarding `ClC1=C(Cl)[C@]2(Cl)[C@@H]3[C@@H]4C[C@@H]([C@H]5O[C@@H]45)[C@@H]3[C@@]1(Cl)C2(Cl)Cl`, the compound was called inactive in assay [1].
For `CCCCCCOC(=O)c1ccccc1C(=O)OCCCCCC`, in assay [2], the compound was called inactive.
For the compound `Clc1ccc(C(c2ccccc2Cl)C(Cl)(Cl)Cl)cc1` (centres undefined), the result in [3] and in [4] was inactive.
For the compound `CC(C)C(=O)OCC(C)(C)C(OC(=O)C(C)C)C(C)C` (centres undefined), the compound was classed as inactive in assay [5] and in [1].
`O=C(O)C(F)(F)C(F)(F)C(F)(F)C(F)(F)C(F)(F)F`: the outcome in assay [5] and in assay [4] was inactive.
Consider `c1cc2ccc3cccc4ccc(c1)c2c34`, for which the compound was called inactive in assay [6], in assay [7] and in assay [4].
Consider `Cc1cccc([N+](=O)[O-])c1`, for which the call in assay [5] and in [2] was inactive.
For the compound `CCCN(CCC)N=O`, the compound was called inactive in [7], in assay [8] and in assay [3].
For the compound `CC1=C2C[C@H]3[C@@H](CC=C4C[C@@H](O)CC[C@@]43C)[C@@H]2CC[C@]12O[C@@H]1C[C@H](C)CN[C@H]1[C@H]2C`, the compound was called inactive in [9], in [8], in assay [3] and in [4].
With `Cc1cc2c3c(c1)C(c1ccccc1)=N[C@@H](NC(=O)c1ccncc1)C(=O)N3CC2`, the compound was classed as inactive in assay [2], in [7] and in assay [3].
In the case of `O=S(=O)(O)C(F)(F)C(F)(F)C(F)(F)C(F)(F)C(F)(F)C(F)(F)F`, in assay [2], the AC50 is 11.4 µM (active). Besides, the outcome in assay [6] and in assay [3] was inactive.
Regarding `CN(C)c1nc(=O)n(C2CCCCC2)c(=O)n1C`, the AC50 in [10] was 9.76 µM (active).
For `Oc1ccc(C(c2ccc(O)cc2)(C(F)(F)F)C(F)(F)F)cc1`, the compound was called inactive in [5]. For the same compound, the AC50 in [2] is 25 µM (active); in assay [6], 38.7 µM (active); in assay [7], 42.9 µM (active); in assay [3], 36.3 µM (active).
As for `O=C(O)C(F)(F)C(F)(F)C(F)(F)C(F)(F)C(F)(F)C(F)(F)C(F)(F)C(F)(F)F`, the outcome in assay [5], in [6], in [8], in [1] and in [4] was inactive. Besides, the AC50 in assay [3] was 6.63 µM (active).
On to `CCCCCCCCCC[N+](C)(C)CCCCCCCCCC`, for which the AC50 in assay [10] was 11.8 µM (active).
